Only some compounds are listed: those with a hit (about 2.9% of all), similar ones and a draw of the others.
proKLK7 act: activates the human kallikrein-7 zymogen; activation, % at 7 µM; P49862; purified proKLK7, EDANS-DABCYL substrate fluorescence; 100% is mature enzyme control, 0% vehicle; 370,000 compounds, 0.9% hits;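 active = activation above the mean of all tested compounds plus 3 SD, computed per campaign excluding outliers beyond control limits, cut at about 13% in these data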
Target sequence (P49862 whole entry, looked up): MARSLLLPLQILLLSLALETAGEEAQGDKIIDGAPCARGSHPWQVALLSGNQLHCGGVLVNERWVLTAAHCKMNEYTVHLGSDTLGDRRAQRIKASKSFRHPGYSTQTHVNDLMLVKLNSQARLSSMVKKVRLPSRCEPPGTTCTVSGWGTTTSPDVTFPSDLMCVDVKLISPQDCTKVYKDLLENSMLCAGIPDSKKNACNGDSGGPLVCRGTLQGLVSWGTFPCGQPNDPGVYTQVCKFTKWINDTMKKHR
GAA850 FXN act: increases GAA850 frataxin promoter reporter activity | HEK293 lucGAA850 FXN promoter luciferase reporter, 24 h; percent of 10 µM SAHA response | 360,000 compounds, 0.56% hits | activation, % at 6 µM;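 active = activation above the average of all compounds screened plus 3 SD, cutoff fixed separately per campaign, cut at about 7.5% in these data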;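 also: 0% = DMSO wells and 100% = 10 µM SAHA wells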
SMARCA2 activ: SMARCA2 function activation, primary screen; MG213 cells, MMTV-luciferase reporter, dexamethasone, overnight; activation, % at 9.1 µM; 370,000 compounds, 1% hits; in the data active = activation above about 7.8%;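 also: 0% = vehicle wells and 100% = reference activator wells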
FAS-TE inh: blocks the thioesterase domain of human fatty acid synthase; 360,000 compounds, 0.67% hits; inhibition, % at 15 µM; recombinant FAS-TE, OMFH fluorogenic substrate, fluorescence endpoint; P49327; AID 602261;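 active = compounds whose normalised, plate-corrected inhibition of enzyme fluorescence in the single-dose primary screen is 50% or more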;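 also: 0% = DMSO with enzyme and 100% = substrate without enzyme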
KLK7 act conf: proKLK7 activation, confirmation; activation, % at 7 µM; 3,200 compounds, 68% hits; purified proKLK7, EDANS-DABCYL substrate fluorescence; scaled: vehicle 0, mature enzyme 100; shares compounds with proKLK7 act;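 active = activation, as change over the incubation, above the mean of all tested compounds plus 3 SD, cut at about 13% in these data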
EDANS interfere: fluorescence interference counter-screen for KLK7 activators; 3,200 compounds, 80% hits; EDANS-DABCYL substrate fluorescence interference, no enzyme, 4 h; solvent 0%, active enzyme control 100%; shares compounds with proKLK7 act; activation, % at 7 µM; AID 686952;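 active = activation above the all-compound mean plus 3 SD, ignoring values outside control-based bounds, cut at about 4.8% in these data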;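 also: value is the 4 h activation minus the activation read at time zero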
An asterisk follows results filed as active; x = no result given.

SMILES	proKLK7 act	GAA850 FXN act	SMARCA2 activ	FAS-TE inh	KLK7 act conf	EDANS interfere
COCCNC(=O)C1CCCN(C(=O)c2cncc(Br)c2)CC1 (centres undefined)	1	0	-3	-10	x	x
CCC(=O)Nc1c(OC(=O)CC)ccc2c(C)cc(=O)oc12	273*	0	-1	-8	256*	254*
CC(=O)N1CCN(CC(=O)Nc2ccccc2C(=O)NCc2ccc(C)cc2)CC1	0	1	2	-2	x	x
COc1ccc(S(=O)(=O)N2CCOCC2)cc1C(=O)NCC(c1ccccc1)c1ccccc1	0	-1	3	23	x	x
CCOC(=O)CC(=O)CSc1nc2c(c(C)c1C#N)CCC2	45*	-1	1	15	75*	70*
CCc1ccc(-c2cnc3nc[nH]c(=O)c3n2)cc1	15*	2	4	-6	38*	39*
NC(=O)c1ccccc1NC(=O)c1ccc2ccccc2c1	15*	6	5	1	-3	-3
O=C(c1cccc(S(=O)(=O)N2CCOCC2)c1)N1CCN(c2ccc(F)cc2)CC1	-1	-1	2	-2	x	x
COc1ccc2nc(SCC(=O)NC3(C#N)CCCCC3)[nH]c2c1	0	1	-3	-4	x	x
C[C@@H]1C(c2ccccc2)=NN(c2ccc(Br)cc2)[C@H]1C(=O)N1CCOC1=O	57*	-1	-3	40	-159	-147
CC1(C)CC(=O)C2=C(C1)N(CCN1CCOCC1)C1=C(C(=O)CC(C)(C)C1)C2c1cccc(F)c1	34*	-2	0	-3	23*	20*
Cc1nc(-c2cccc(NC(=O)C3CCCCC3)c2)cs1	0	0	1	2	x	x
Cc1c(NC(=S)NC(=O)COc2ccccc2)c(=O)n(-c2ccccc2)n1C	-1	-1	0	-14	x	x
O=C1CC(c2ccc(O)c(O)c2)Oc2c1ccc(O)c2O (centres undefined)	16*	0	1	-3	8	7.7*
COCC(=O)N(C)[C@H]1C[C@H]2c3[nH]c4ccccc4c3CCN2C(=O)[C@H]1[C@H](C)O	27*	-4	-6	-6	40*	42*
Cc1[nH][nH]c(=O)c1C(c1ccc(-c2cccc(C(=O)O)c2)o1)c1c(C)[nH][nH]c1=O	0	2	-1	22	x	x
COc1ccc(S(=O)(=O)NCCc2cn3nc(C)c(C)nc3n2)cc1	32*	0	-2	-8	71*	77*
COc1cc(OC)c(OC)cc1/C=C1/Cc2ccccc2C1=O	21*	0	-1	-5	92*	90*
CCCc1cc(=O)oc2cc(C)cc(OCC(=O)N3CCC(C(=O)O)CC3)c12	16*	-1	1	-4	13*	16*
Cc1ccc(C(=O)Nc2ccccc2)cc1S(=O)(=O)Nc1ccc(Cl)cn1	0	2	-5	-2	x	x
Cc1ccc(C2NC(=O)c3ccccc3N2)c(C)c1 (centres undefined)	32*	-5	-2	-4	29*	26*
COc1ccc(C(CCN(Cc2ccc(OC)c(OC)c2)C(C)=O)c2ccccc2)cc1 (centres undefined)	0	3	1	31	x	x
Cc1cc(C)c(C#N)c(SCC(=O)C2CC2)n1	89*	3	1	12	121*	135*
Nc1nc2nccc(-c3ccc(Cl)cc3)n2n1	57*	2	4	-8	70*	85*
CC1=C(C#N)C(c2ccc(O)cc2)C2=C(CC(C)(C)CC2=O)N1 (centres undefined)	5	2	4	-8	x	x
SMILES	proKLK7 act	GAA850 FXN act	SMARCA2 activ	FAS-TE inh	KLK7 act conf	EDANS interfere
Cc1cc(=O)oc2c3c(cc(OCC(=O)N4CCC(C(=O)O)CC4)c12)OC(C)(C)CC3	48*	-1	0	-2	65*	61*
CNC(=O)c1ccc(-c2sc3nc(N4CCOCC4)c4c(c3c2N)CC(C)(C)OC4)o1	-15	-3	-5	0	x	x
Cc1ccc(CNC(=O)CSc2nc3n[nH]c(C)c3c(=N)n2-c2cccc(C)c2)cc1	13*	-3	-3	-5	28*	27*
CN(Cc1cnc2nc(N)nc(N)c2n1)c1ccc(C(=O)N[C@@H](CCC(=O)O)C(=O)O)cc1	18*	-8	-3	-4	-9	-13
CCCCCC(=O)Nc1c(-c2ccc(OC)cc2)c(=O)c2ccccc2n1C	17*	-2	2	-6	3	1
CCc1ccc(OC(=O)Cc2ccc(OC)c(S(=O)(=O)N3CCOCC3)c2)cc1	0	0	-4	22	x	x

Assay outcomes as filed in PubChem.
